Screening results (PubChem BioAssay)
Only some compounds are listed: those with a hit (about 1.8% of all), similar ones and a draw of the others.
NOD2 RIPK2 PPI – inhibitors of human NOD2-RIPK2 interaction | CHO BLA complementation NOD2-RIPK2, CCF4 ratio | O43353 | hit rate 0.38% among 360,000 | AID 624267 | inhibition, % at 4.98 µM; in the data active means inhibition above about 21%;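 further: 0% = vehicle only and 100% = reference blocker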
TLR9-MyD88 inh – inhibitors of human TLR9-MyD88 binding | hit rate 0.21% among 340,000 | inhibition, % at 4.98 µM | CHO BLA complementation TLR9-MyD88, CCF4 FRET ratio;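 active means inhibition above the mean over all tested compounds plus 3 SD, cut at about 21% in these data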;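 further: 0% = DMSO only wells and 100% = clavulanate BLA inhibitor control wells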
Target sequence (Q99836 whole entry, looked up): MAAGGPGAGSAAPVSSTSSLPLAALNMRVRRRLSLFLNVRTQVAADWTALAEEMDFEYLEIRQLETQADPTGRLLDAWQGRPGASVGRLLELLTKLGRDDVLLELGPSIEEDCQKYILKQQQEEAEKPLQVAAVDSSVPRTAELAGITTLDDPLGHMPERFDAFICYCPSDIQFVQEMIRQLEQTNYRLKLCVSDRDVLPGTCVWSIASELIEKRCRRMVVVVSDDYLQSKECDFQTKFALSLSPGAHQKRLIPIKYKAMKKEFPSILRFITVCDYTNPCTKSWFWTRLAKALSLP
Target sequence (Q9NR96 whole entry, looked up): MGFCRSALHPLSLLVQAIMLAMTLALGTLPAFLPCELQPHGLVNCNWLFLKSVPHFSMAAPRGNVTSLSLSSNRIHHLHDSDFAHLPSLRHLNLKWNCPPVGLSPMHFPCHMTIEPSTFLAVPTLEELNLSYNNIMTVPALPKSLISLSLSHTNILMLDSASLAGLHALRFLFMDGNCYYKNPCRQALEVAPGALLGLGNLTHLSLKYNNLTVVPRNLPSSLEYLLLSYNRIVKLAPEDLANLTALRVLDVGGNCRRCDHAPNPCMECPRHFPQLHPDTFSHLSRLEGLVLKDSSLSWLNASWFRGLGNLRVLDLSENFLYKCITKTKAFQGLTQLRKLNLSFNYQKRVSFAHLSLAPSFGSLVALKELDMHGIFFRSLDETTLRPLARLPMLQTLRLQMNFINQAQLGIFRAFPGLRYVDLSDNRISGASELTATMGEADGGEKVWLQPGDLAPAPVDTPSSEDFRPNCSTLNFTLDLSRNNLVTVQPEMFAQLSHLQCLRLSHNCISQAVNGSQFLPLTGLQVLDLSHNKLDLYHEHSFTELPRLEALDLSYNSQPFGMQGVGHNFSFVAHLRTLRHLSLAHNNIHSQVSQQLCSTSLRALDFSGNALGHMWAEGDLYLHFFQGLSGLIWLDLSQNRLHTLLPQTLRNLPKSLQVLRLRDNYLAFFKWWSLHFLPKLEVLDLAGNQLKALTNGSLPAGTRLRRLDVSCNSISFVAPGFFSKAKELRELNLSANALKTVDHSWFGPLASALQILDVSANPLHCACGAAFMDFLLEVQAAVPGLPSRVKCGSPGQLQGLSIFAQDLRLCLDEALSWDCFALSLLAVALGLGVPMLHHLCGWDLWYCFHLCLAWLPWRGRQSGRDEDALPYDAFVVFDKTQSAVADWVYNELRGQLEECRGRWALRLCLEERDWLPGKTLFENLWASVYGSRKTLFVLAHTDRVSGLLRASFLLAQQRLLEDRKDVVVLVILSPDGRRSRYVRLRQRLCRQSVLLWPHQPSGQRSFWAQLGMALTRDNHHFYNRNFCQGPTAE
TLR4 MyD88 comp – blocks binding of human TLR4 to MyD88; O00206+Q99836; HeLa CL3-4 TLR4/MyD88 BLA complementation, FRET ratio; inhibition, % at 8.4 µM; hit rate 0.18% among 200,000; AID 861; in the data active means inhibition above about 25%;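 further: 0% = vehicle and 100% = reference inhibitor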
Mcl1 Bid PPI – disrupts binding of human Mcl-1 to Bid peptide | hit rate 0.97% among 220,000 | Q07820 | inhibition, % at 21.7 µM | TR-FRET Mcl-1/Bid-Dy647 peptide binding, 1536-well | AID 1021;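 active means compounds that cut the binding signal by more than half at the single screening dose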;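 further: His-tagged Mcl-1 with europium anti-His antibody binding Bid BH3 peptide; 0% = Mcl-1 plus peptide wells and 100% = peptide-only wells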
Bim-Mcl-1 – disrupts Bim peptide binding to human Mcl-1; Bead-based flow cytometry, Bim peptide-Mcl-1 binding; inhibition, % at 10 µM; hit rate 0.1% among 190,000; AID 1009; in the data active means inhibition above about 40%;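 further: 0% = no compound tracer wells and 100% = peptide blocker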
Mcl1 Noxa PPI – disrupts binding of human Mcl-1 to Noxa peptide. Q07820. TR-FRET Mcl-1/Noxa peptide binding, 2 h. inhibition, % at 21.7 µM. hit rate 1.5% among 220,000;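 active means compounds that cut the protein-peptide binding signal by more than 50% relative to plate controls in a single-dose test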;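 further: His-tagged Mcl-1 with rhodamine Noxa BH3 peptide and terbium anti-His antibody; 0% = Mcl-1 plus Noxa peptide wells and 100% = peptide-only wells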
Numbers without * were called inactive; . = no result shown.

SMILES	NOD2 RIPK2 PPI	TLR9-MyD88 inh	TLR4 MyD88 comp	Mcl1 Bid PPI	Bim-Mcl-1	Mcl1 Noxa PPI
CC(=O)Nc1ccc(N=Cc2nc(-c3ccc(C)cc3)oc2O)cc1	-1	1	-1	64*	2	65*
COc1ccccc1CNC(=O)CNCC1CCCO1 (stereo not drawn)	-2	-8	3	50*	0	15
O=[N+]([O-])c1ccc(/C=N/NC(=S)Nc2ccc(Cl)cc2Cl)s1	-12	6	.	80*	.	87*
COc1ccccc1NC(=O)c1cn(C)c(=O)c2cc(OC)c(OC)cc12	-18	-8	0	84*	-6	8
CCn1cc(C(=O)Nc2ccccc2C(=O)OC)cn1	-4	.	.	.	.	.
O=C(COC(=O)C1CC(=O)N(c2ccc3c(c2)OCCO3)C1)NC1CCCc2ccccc21 (stereo not drawn)	-9	14	6	-35	-1	7
O=S(=O)(Nc1cc(Sc2ncn[nH]2)c(O)c2ccccc12)c1ccccc1	-3	.	-8	18	4	83*
Oc1ccccc1CNc1ccc(OC(F)(F)F)cc1	-2	.	-30	-78	0	57*
O=C(O)Cc1c[nH]c2cccc(O)c12	-11	-1	9	23	0	81*
O=C(/C=C/c1ccc(Cl)cc1)NC(=S)Nc1ccc(NC(=O)c2ccco2)cc1	4	6	-3	56*	-5	46
COc1cc(CNc2ccc(N3CCCC3)cc2)ccc1OCc1ccccc1F	2	11	-5	-106	1	57*
CCCNC(=O)[C@@H]1CCCN1C(=O)[C@@H]1Cc2ccccc2CN1	-7	-9	.	.	.	.
CCOC(=O)c1sc(NC(=O)c2ccc(Cl)s2)cc1C	-5	3	-6	0	0	3
CCn1c(CN2CCOCC2)nnc1SCC(=O)Nc1ccc(C(C)=O)cc1	-1	-1	.	.	.	.
CCN1C(=O)[C@H]2[C@@H](c3ccc(OC)cc3)N[C@]3(CCCN(CCC(C)C)C3=O)[C@H]2C1=O	-5	-7	.	.	.	.
COc1ccc(NC(=O)c2ccc(Cl)nc2)cc1S(=O)(=O)N1CCOCC1	-5	1	.	.	.	.
CC[C@H](C)/C=C(C)/C=C/c1cc2c(cn1)C(=O)[C@@](C)(OC(C)=O)C(O)=C2Cl	-17	.	.	.	.	.
Cc1ccc2[nH]c(O)c(N=Nc3nc4ccccc4s3)c2c1	5	-8	.	51*	.	95*
CC(Sc1ccccc1)C(=O)NCC(c1ccco1)N1CCCCC1 (stereo not drawn)	-5	0	.	.	.	.
CCOc1cc(/C=C(/C#N)c2nc3ccccc3[nH]2)ccc1OCc1ccc(C(=O)O)o1	-1	-6	-2	-18	7	52*
Cc1ccc(N2C(=O)CCC(C(=O)O)C2c2cccs2)cc1 (stereo not drawn)	2	1	.	.	.	.
COc1ccc(OCCOCCN2CCc3ccccc3C2)cc1	3	2	-1	62*	4	15
O=C(Nc1ccc(C(=O)O)cc1)/C(=C\C=C\c1ccccc1)NC(=O)c1ccccc1Br	-14	-9	.	.	.	.
CC1CN(C(=O)N2c3ccccc3Sc3ccccc32)C(C)CC1=O (stereo not drawn)	4	-9	-2	-18	-2	70*
COc1ccc(-c2nn(C)c(=O)c3ccccc23)cc1CNC(=O)NC1CCCCC1	.	.	13	62*	1	-19
SMILES	NOD2 RIPK2 PPI	TLR9-MyD88 inh	TLR4 MyD88 comp	Mcl1 Bid PPI	Bim-Mcl-1	Mcl1 Noxa PPI
C#CCOCCOCCOCCNc1nc(N2CCN(C(=O)CCCCCCCCCCNC(=O)Cn3cc(C[C@@H](C)O)nn3)CC2)nc(N2CCN(C(=O)CCCCCCCCCCNC(=O)Cn3cc(C[C@@H](C)O)nn3)CC2)n1	-1	-6	.	.	.	.
Cc1onc(-c2ccccc2)c1C(=O)OCC(=O)Nc1cc(S(=O)(=O)N2CCOCC2)ccc1Cl	5	-4	4	-5	1	13
CC(C)c1ccc(OCc2ccc(C(=O)O)o2)cc1	-10	1	.	-3	.	69*
COc1cc(/C=C2\SC(=Nc3ccccc3)N(CCc3c[nH]c4ccccc34)C2=O)ccc1OC(C)C(=O)O (stereo not drawn)	18	-9	-3	-6	0	51*
O=[N+]([O-])c1cccc(N/N=C/c2cc([N+](=O)[O-])ccc2O)c1	-1	6	15	-20	1	100*
N#Cc1cccc(C(=O)C(=O)N2CCN(c3ccccc3)CC2)c1	-4	.	.	.	.	.
CN(C)c1ccc(C(CNC(=O)c2ccccc2Br)c2c[nH]c3ccccc23)cc1 (stereo not drawn)	2	-5	-3	-55	-4	78*
C[C@@H]1CN([C@H](C)CO)C(=O)CCCn2nncc2CO[C@H]1CN(C)C(=O)C1CCCCC1	-6	-2	.	.	.	.
COc1ccc(/C=C/c2onc(C)c2S(=O)(=O)N2CCC(C(=O)N3CCCCCC3)CC2)cc1	0	8	.	.	.	.
CCN1C(=O)N/C(=C/c2cc(C)n(Cc3ccccc3)c2C)C1=O	-7	7	1	-71	-5	8
COc1cc(CNn2cn[nH]c2=S)cc(Br)c1OCc1ccccc1F	-1	2	-7	-26	-1	35
Cc1cc(N(CCO)CCO)ccc1C(c1ccc(N(CCO)CCO)cc1C)c1ccccc1Cl	2	3	-5	57*	1	101*
Cc1ccc(NC(=O)CN2C(=O)/C(=C3\SC(=S)N(C4CCS(=O)(=O)C4)C3=O)c3ccccc32)cc1 (stereo not drawn)	-5	1	0	100*	0	75*
CCN(CC)c1c(C)nc2ccc(C(=O)NCc3ccc4c(c3)OCO4)cn12	-2	.	.	.	.	.
CC(CCC(=O)Nc1nncs1)C(=O)O (stereo not drawn)	-9	-4	1	86*	0	33
COc1ccc(-c2nnn(CC(=O)N(CCCO)C(C(=O)NC3CCCC3)c3ccncc3)n2)cc1 (stereo not drawn)	4	21	-8	87*	0	7
COc1ccc([N+](=O)[O-])cc1N(CC(=O)N1CCN(Cc2ccccc2)CC1)S(C)(=O)=O	-1	4	.	.	.	.
CC(O)(c1ccccc1)c1nc(-c2cc3ccccc3o2)cs1 (stereo not drawn)	6	.	.	.	.	.
c1ccc(-c2csc(Nc3ccc4c(c3)OCO4)n2)cc1	7	.	.	.	.	.
O=C(C=Cc1cccnc1)c1ccccc1	8	1	.	.	.	.
CCc1nc(C)ccc1OCC(=O)NCCCN(C)C	-13	-3	-5	55*	-3	32
O=c1c2cc(F)ccc2sn1-c1ccccc1Cl	-5	0	.	.	.	.
O=C1C[C@@H]2c3c(cccc3CN1Cc1ccc(Br)cc1)C[C@@H](O)[C@H]2O	0	-4	.	.	.	.
S=C(Nc1ccc(N2CCOCC2)cc1)Nc1ccc2nc(-c3ccco3)c(-c3ccco3)nc2c1	5	6	-5	-10	-5	81*
O=C(O)c1[nH]c2ccccc2c1C(c1c(F)cccc1Cl)c1c(C(=O)O)[nH]c2ccccc12	-14	4	.	.	.	.
